# From PubChem BioAssay AID651822 (The Scripps Research Institute Molecular Screening Center, 2012)
# Screen size: about 2,300 compounds; about 970 (42%) were called active. Cut-off read from the data, not from the text of the source: active = inhibition above about 4.5%; inactive = the rest. The set was probably picked from earlier hits. The list is a sample of the results.
# Tested on: Methionine sulfoxide reductase A (Bos taurus)
# Assay: methionine sulfoxide reductase A inhibition – biochemical, absorbance, bovine, HTS, confirmation (AID 651822);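 note: coupled to thioredoxin reductase with NADPH and selenocystamine and DMSO as substrate; 0% = vehicle only and 100% = full effect of reference inhibitor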
# Details: purified bovine MsrA, absorbance read-out; at 15.5 µM; hits give high values
row,Structure (SMILES),inhibition
1,O=C1/C(=C\Nc2ccccc2)CCN1c1ncccn1,6.98% (active)
2,O=C(CNC(=O)c1cccnc1)N/N=C/c1cc(Br)c(O)c(Br)c1,4.48% (inactive)
3,COc1ccc(/C=N/n2nnnc2N)cc1OC,2.84% (inactive)
4,Clc1cccc(-c2nc3nc4ccccc4nc3n2Cc2ccco2)c1,1.65% (inactive)
5,Cc1ccc(Nc2ccc(C(N)=O)cc2[N+](=O)[O-])cc1,5.43% (active)
6,CC(=O)c1ccc(N2CCN(CC(=O)Nc3ccccc3N3CCOCC3)CC2)cc1,1.04% (inactive)
7,O=C(N/N=C/c1ccco1)c1ccc(C(=O)N/N=C/c2ccco2)o1,10.6% (active)
8,Cc1cccc2cc(C#N)c(N3CCCC3)nc12,7.09% (active)
9,CCOc1cc(/C=N/NC(=O)c2c(C)nc3ccc(Cl)cn23)ccc1O,4.5% (inactive)
10,CCc1nnc(NC(=O)/C=C/c2ccc(C)o2)s1,6.27% (active)
11,COc1ccc(/C=C2\N=C3CCCN3C2=O)cc1,2.42% (inactive)
12,CC(N=Cc1nc(-c2ccccc2)oc1O)c1ccccc1 (centres undefined),3.02% (inactive)
13,C(=N/Nc1cc(N2CCOCC2)nc(N2CCOCC2)n1)/c1ccccc1,2.4% (inactive)
14,O=C(Cc1ccccn1)c1ccc(O)cc1O,2.96% (inactive)
15,Cc1ccc(Cl)cc1-c1ccc(/C=N/n2cnnc2)o1,3.18% (inactive)
16,S=c1[nH]nc(-c2ccccc2)n1/N=C/c1c[nH]c2ccccc12,2.93% (inactive)
17,CC1CCCCN1S(=O)(=O)c1ccc(C(=O)Nc2nnc(-c3cccs3)o2)cc1 (centres undefined),2.45% (inactive)
18,CSc1ccc(/C=C2\NC(=O)NC2=O)cc1,3.93% (inactive)
19,CCN(CC)c1ccc(/C=N/NC(=O)CNC(=O)c2cccs2)cc1,3.57% (inactive)
20,Cc1cc(C)nc(S/C=C/C(=O)c2ccccc2)n1,4.29% (inactive)
21,CCOc1ccc2[nH]c(C(=O)N/N=C/c3cccc(OC)c3OC)cc2c1,3% (inactive)
22,Cc1cc(C(=O)N/N=C/c2ccc(O)c([N+](=O)[O-])c2)c(C)n1-c1ccc(F)cc1,4.12% (inactive)
23,Cc1ccc(/C=N/NC(=S)NC2CCCCC2)o1,4.23% (inactive)
24,COc1ccc(S(=O)(=O)c2c[nH]c(=S)[nH]c2=O)cc1Cl,2.06% (inactive)
25,COc1ccccc1-c1n[nH]c2c1[C@H](C)CC[C@H]2C(C)C,8.12% (active)

row,Structure (SMILES),inhibition
1,COc1ccc(-c2ccc(Nc3ccc(S(=O)(=O)N4CCCC4)cc3)nn2)cc1OC,4.64% (active)
2,COc1cc2cc(C(=O)N/N=C/c3cccc(OC)c3OC)[nH]c2cc1OC,5.26% (active)
3,Cc1ccc(N2C(=O)CN=C2Nc2nc(C)cc(C)n2)cc1,4.56% (active)
4,COc1ccc(C2/C(=C(/O)c3ccccc3)C(=O)C(=O)N2C)c(OC)c1 (centres undefined),1.16% (inactive)
5,CCOc1ccc(/C=C(/C#N)c2nnc(N3CCOCC3)n2-c2ccccc2)cc1OC,2.86% (inactive)
6,CCOC(=O)C(C)n1cnc2scc(-c3ccc(C)c(C)c3)c2c1=O (centres undefined),5.16% (active)
7,Cc1ccc(S(=O)(=O)Nc2nc(C)cc(N/N=C/c3ccc(O)cc3)n2)cc1,4.89% (active)
8,O=C(Oc1c(-c2ccco2)oc2ccccc2c1=O)c1cccnc1,4.83% (active)
9,CC(=O)c1ccc(N2CCN(C(=O)c3ccc4nc[nH]c4c3)CC2)cc1,3.02% (inactive)
10,COc1ccc(/C=N/Nc2cc(N3CCOCC3)nc(C)n2)c(OC)c1,5.31% (active)
11,COc1ccc(/C=C/C(=O)Nc2cccnc2)cc1OC,4.72% (active)
12,CCCc1nc(SCC(=O)N2CCCC2)c2c(=O)n(C)c(=O)n(C)c2n1,4.83% (active)
13,CC(/C=N/NC(=O)c1ccncc1)=C\c1ccco1,6.11% (active)
14,CCOC(=O)c1c(C(C#N)C#N)cc(C)nc1C,5.34% (active)
15,CCn1cc(/C=C(\NC(=O)c2ccc(C)cc2)C(=O)NCCN2CCOCC2)c2ccccc21,1.62% (inactive)
16,COc1cccc(C2=CC(=O)C[C@H](c3ccc(F)cc3)C2)c1OC,1.12% (inactive)
17,COc1ccc(/C=C(/NC(=O)c2ccco2)C(=O)Nc2ccc(C(C)=O)cc2)cc1,5.97% (active)
18,CCOc1cc(/C=N/NC(=O)c2ccc(CSc3nncn3C)cc2)ccc1OCC(=O)N1CCOCC1,3.67% (inactive)
19,COc1ccc(CC(=O)c2ccc(O)cc2O)cc1OC,4.03% (inactive)
20,COC(=O)/C(C#N)=C/c1occc1C,4.58% (active)
21,C=CCNC(=S)N/N=C/c1ccc(C)s1,5.29% (active)
22,CC(Nc1ccc([N+](=O)[O-])cc1[N+](=O)[O-])c1ccccc1 (centres undefined),32.3% (active)
23,CN1CCN(CCC(=O)N/N=C/C=C2\N(C)c3ccccc3C2(C)C)CC1,4.4% (inactive)
24,Nc1nnnn1CC(=O)N/N=C/c1ccc(-c2cccc(Cl)c2)o1,3.45% (inactive)
25,Cc1oc2c(c1C(=O)N1CCOCC1)C(=O)c1ccccc1C2=O,15.3% (active)

row,Structure (SMILES),inhibition
1,CC(C)Oc1c(Br)cc(Br)cc1/C=N/NC(N)=S,6.46% (active)
2,CNC(=O)/C(=C\C=C\c1ccccc1)NC(=O)c1ccc([N+](=O)[O-])cc1,4.89% (active)
3,O=C(N/N=C/C=C/c1ccco1)c1cccs1,7.55% (active)
4,O=C(Nc1ccc(C(=O)O)cc1)/C(=C/c1ccc([N+](=O)[O-])cc1)NC(=O)c1ccccc1,2.84% (inactive)
5,Cc1ccc(C(=O)N/N=C/c2sc(=O)n(Cc3cccc(C(=O)O)c3)c2Cl)cc1,6.35% (active)
6,Cc1ccc(S(=O)(=O)N(C)c2ccc(OCC(=O)OCc3ccc(C#N)cc3)cc2)cc1,5.74% (active)
7,CC(=O)c1sc2nc(SCC(=O)N3CCCCC3)[nH]c(=O)c2c1C,4.28% (inactive)
8,Cc1n[nH]c(=O)nc1N/N=C/c1cccs1,3.61% (inactive)
9,COc1ccc(OC)c(C2C3=C(N=c4s/c(=C\c5cccc(O)c5)c(=O)n42)c2ccccc2CC3)c1 (centres undefined),3.18% (inactive)
10,O=C(O)c1ccc(N/N=C/c2ccc3ncccc3c2)cc1,7.49% (active)
11,COc1ccc(/C=C/C(=O)NC(=S)N2CCCC(C(N)=O)C2)cc1 (centres undefined),6.19% (active)
12,Cc1ccc(CC2(C)C(=O)Nc3ccc(OC(F)(F)F)cc32)cc1 (centres undefined),8.12% (active)
13,CCOC(=O)C/C(C)=N\Nc1ccc([N+](=O)[O-])cc1[N+](=O)[O-],9.34% (active)
14,O=S1(=O)N=C(N(CCO)/N=C/c2ccccc2F)c2ccccc21,2.79% (inactive)
15,Cc1c(C=O)c2ccccn2c1C(=O)c1ccncc1,4.31% (inactive)
16,COc1cc(C2C(C(=O)c3sc(C)nc3C)=C(O)C(=O)N2CCN(C)C)cc(OC)c1OC (centres undefined),9.08% (active)
17,O=C(N/N=C/c1ccc2c(c1)OCO2)c1ccc(Cn2cc([N+](=O)[O-])cn2)o1,4.56% (active)
18,COc1ccc(/C=N\NC(=O)c2sc(N)nc2C)cc1OC,6.13% (active)
19,O=Cc1cn(-c2ccccc2)nc1-c1ccccn1,5.38% (active)
20,Cc1c(C(=O)N2CCCc3ccccc32)oc2ccccc12,7.55% (active)
21,Cc1cc(C(=O)N/N=C/c2ccc(N3CCOCC3)cc2)c(C)o1,3.45% (inactive)
22,Cc1ccc(N2CCN(C3=NC(=O)/C(=C\c4cccs4)S3)CC2)cc1,1.26% (inactive)
23,COc1ccc(/C=C2\SC(=O)N(CCC(=O)NC3CCS(=O)(=O)C3)C2=O)cc1 (centres undefined),5.86% (active)
24,NC(=O)c1ccc(Nc2ccc3c(c2)CCC3)c([N+](=O)[O-])c1,12% (active)
25,COc1ccccc1C(=O)N/C(=C/c1ccc2c(c1)OCO2)C(=O)Nc1cccc(C(=O)O)c1,3.23% (inactive)

row,Structure (SMILES),inhibition
1,CC(=O)Nc1ccc(S(=O)(=O)Oc2ccc(/C=N/N=C3/NC(=O)C(CC(=O)O)S3)cc2)cc1 (centres undefined),2.79% (inactive)
2,CCN(CC)C(=O)c1sc(NC(=O)c2ccco2)c(C#N)c1C,3.8% (inactive)
3,COc1ccc(C2=NS(=O)(=O)N(C)C(C(=O)N3CCCCC3)=C2)cc1,3.33% (inactive)
4,CC(=O)Nc1ccc(/C=N/NC(=O)c2cccs2)cc1,3.39% (inactive)
5,CCOC(OCC)c1ccc(/C=C\c2nccc(N)n2)cc1,3.39% (inactive)
6,COc1cccc(/C(C)=N/Nc2ncc(Cl)cc2Cl)c1,5.95% (active)
7,CCOc1cc(/C=C2\SC(N3CCCCC3)=NC2=O)ccc1O,2.79% (inactive)
8,O=C(CNC(=O)C1COc2ccccc2O1)N/N=C/c1cc(Br)c(O)c(Br)c1 (centres undefined),7.08% (active)
9,CC(=O)N1N=C(c2ccncc2)OC1(Cc1ccccc1)Cc1ccccc1,9.69% (active)
10,CCc1nnc(NS(=O)(=O)c2ccc(NC(=S)NC(=O)/C=C/c3cccs3)cc2)s1,4.14% (inactive)
11,Oc1ccc(/C=N/Nc2ccc(C(F)(F)F)cn2)cc1O,4.15% (inactive)
12,O=C(Nc1cccc(F)c1)c1coc(=O)c(Br)c1,4.61% (active)
13,COc1ccc(C(=O)CSc2nc(C)cc(C)n2)cc1[N+](=O)[O-],7.55% (active)
14,Cc1ccccc1C(CC(=O)c1cccs1)C(C#N)C#N (centres undefined),2.52% (inactive)
15,CN(c1ccccc1)S(=O)(=O)c1ccc2[nH]c(=O)[nH]c2c1,9.47% (active)
16,Cc1occc1C(=O)N/N=C/c1ccc(-c2cccc([N+](=O)[O-])c2)o1,3.63% (inactive)
17,Cc1cccc(-n2c(O)c(C=Nc3ccccc3N)c(=O)[nH]c2=O)c1,3.07% (inactive)
18,COCCNC(=S)N/N=C/c1c(C)[nH]c2ccccc12,4.03% (inactive)
19,O=C(O)c1ccc(N/N=C/c2cn(-c3ccccc3)nc2-c2cccs2)cc1,5.22% (active)
20,Cc1ccc(-c2ccc(/C=C(\C#N)C(N)=S)o2)c([N+](=O)[O-])c1,2.76% (inactive)
21,C/C(=N\Nc1ccc(S(N)(=O)=O)cc1[N+](=O)[O-])c1cccs1,1.79% (inactive)
22,CS(=O)(=O)c1ccc2nc(NC(=O)c3ccc(Cl)nc3)sc2c1,4.5% (inactive)
23,O=C(O)c1cccc(NC(=S)N/N=C/c2c[nH]c3ccccc23)c1,5.97% (active)
24,NC(=S)N/N=C/c1ccc([N+](=O)[O-])cc1,4.55% (active)
